Only a selection was taken, and hits are over-represented in it overall.
Cycloheximide cs: counter-screen for Shiga toxin inhibitors: cycloheximide protein synthesis inhibition; hit rate 12% among 300,000; cell reporter, cycloheximide protein synthesis inhibition counterscreen; max response, %; AID 2314; in the data active means max response mostly above about 13%, no sharp cut-off; inactive means mostly below about 14%; further: read at 38.3 µM for the half of the compounds with a filed dose; 0% is about no effect
LmPK inh: blocks Leishmania mexicana pyruvate kinase activity; purified LmPK, Kinase-Glo ATP luminescence, 1 h; hit rate 0.37% among 290,000; AID 1721; Potency, µM (titrated, usually from 57.5 µM), without a hit: at the highest dose activity change, negative = inhibition, actives largely listed as inhibitors; Q27686; active means well fitted curve in the direction sought with a large enough effect; inconclusive means small, poorly fitted or top-dose-only effect, or another doubt; inactive means no such curve, though single readings can be large; an effect the other way counts as inactive or inconclusive; further: potency means the concentration at half of the fitted maximal effect; on the % scale 0 is the no-effect control and ±100 the full control effect
Target sequence (Q27686 whole entry, looked up): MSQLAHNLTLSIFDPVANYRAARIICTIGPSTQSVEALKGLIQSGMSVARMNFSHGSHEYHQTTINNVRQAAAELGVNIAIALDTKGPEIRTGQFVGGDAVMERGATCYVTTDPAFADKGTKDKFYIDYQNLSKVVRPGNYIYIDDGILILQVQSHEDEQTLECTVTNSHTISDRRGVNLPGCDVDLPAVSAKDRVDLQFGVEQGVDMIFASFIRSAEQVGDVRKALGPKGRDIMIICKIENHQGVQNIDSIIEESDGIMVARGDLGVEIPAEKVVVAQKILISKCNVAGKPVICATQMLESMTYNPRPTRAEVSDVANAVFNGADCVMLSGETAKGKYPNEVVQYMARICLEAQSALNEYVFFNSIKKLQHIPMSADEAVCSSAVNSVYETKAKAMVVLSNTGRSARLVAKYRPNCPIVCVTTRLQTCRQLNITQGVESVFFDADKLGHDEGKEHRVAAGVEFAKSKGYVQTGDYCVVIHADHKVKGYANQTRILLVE
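Kinase-Glo luminescence read after 1 h RT reaction of 0.1 nM LmPK with 0.5 mM PEP and 0.1 mM ADP. Activity scaled between uninhibited and enzyme-free controls.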
Tb PYK inh: blocks Trypanosoma brucei pyruvate kinase | hit rate 0.12% among 410,000 | TbPYK enzyme, Kinase-Glo Plus ATP luminescence, 45 min | Q57TT1 | Potency, µM (series often up to 76.8 µM), for the others: at the highest dose activity, negative = inhibition, usual class: inhibitors | AID 624173; active means well fitted curve in the direction sought with a large enough effect; inconclusive means small, poorly fitted or top-dose-only effect, or another doubt; inactive means no such curve, though single readings can be large; an effect the other way counts as inactive or inconclusive; further: potency means the concentration at half of the fitted maximal effect; on the % scale 0 is the no-effect control and ±100 the full control effect; nearly all actives have a fitted effect of over 50% in size
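Activity of T. brucei pyruvate kinase was followed by Kinase-Glo Plus luminescence after the enzyme reacted 45 min at room temperature with 130 uM ADP (final) and substrate. Test compounds were added before ADP at multiple concentrations.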
SARS PLP yeast: inhibitors of SARS-CoV papain-like protease in yeast; Potency, µM (highest dose often 32.9 µM), inactives show top-dose activity, positive = growth rescue, usual class: activators; AID 485353; S. cerevisiae expressing SARS-CoV PLpro, growth rescue; hit rate 0.19% among 330,000; further: potency means the concentration at half of the fitted maximal effect; 0% is about no effect; nearly all actives have a fitted effect of over 55% in size
NS1 function inh: influenza NS1 inhibition | AID 2326 | hit rate 0.4% among 270,000 | Potency, µM (doses to about 46.1 µM), inactives show at the highest dose activity, positive = more growth; further: potency means the concentration at half of the fitted maximal effect; actives are rising curves; nearly all actives have a fitted effect of over 50% in size
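Compounds were scored for reversing the slow growth caused by influenza A NS1 in S. cerevisiae, measured by optical density at 600 nm. Assay medium contained 2% galactose at pH 6.0; NS1-free yeast of the same strain were the positive control.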
Shiga toxin inh: inhibitors of Shiga toxin in Vero cells; Vero cells, Shiga toxin protein synthesis inhibition reporter; inhibition, % at 38.7 µM; hit rate 9.2% among 290,000; AID 2315; in the data active means inhibition mostly above about 28%, no sharp cut-off; inactive means mostly below about 43%; further: 0% is about no effect
Numbers without * were called inactive; ? = inconclusive; · = not tested or not shown. Unless noted, the call rests on the fitted dose curve.

SMILES | Cycloheximide cs | LmPK inh | Tb PYK inh | SARS PLP yeast | NS1 function inh | Shiga toxin inh
COc1cc(C)ccc1OCc1cc(C(=O)N2C[C@H]3CC[C@H]2C3)no1 | 21* | 1% | 0% | ? | -23% | 22
CCc1ccc(OC(=O)CSc2nnc(-c3ccc(OC)c(OC)c3)o2)cc1 | · | · | -1% | · | · | ·
O=C(COC(=O)c1cccc(S(=O)(=O)N2CCCC2)c1)Nc1cccc(Br)c1 | · | · | -3% | · | · | ·
O=S(=O)(Nc1ccc(N2CCCCC2)cc1)c1ccc(F)cc1 | 13* | 5% | -2% | -2% | -8% | 51*
O=C(CCc1ccccc1)Nc1ccc(NC(=O)c2ccco2)nc1 | 22* | 9% | -1% | -7% | -26% | 28
Cc1ccc(NCc2nc3ccccc3n2CCOc2ccccc2)cc1 | 76* | 2% | -7% | -74% | -3% | 121*
CCOC(=O)c1[nH]c2ccccc2c1NC(=O)Nc1ccc(OC)cc1 | 9.9* | 0% | -21% | 0% | 10% | 11
N/C(=N\OC(=O)Cc1cccc2ccccc12)c1ccccn1 | 49* | 0% | -1% | 3% | -124% | 161*
COc1ccc(C)cc1NC(=O)c1cc(S(=O)(=O)N2CCc3ccccc3C2)ccc1F | · | · | -2% | · | · | ·
Cc1cccc(OCC(=O)N2CCC(c3ccccc3)C2)c1 (centres undefined) | 30* | -1% | -3% | -3% | -8% | 79*
COc1ccc(N=C(N)SCc2ccccn2)cc1 | 31* | 0% | -2% | -7% | 15% | 46*
O=C(/C=C/c1ccccc1)c1c[nH]c2ccccc12 | 34* | -6% | 4% | -3% | -34% | 64*
Cc1ccccc1Oc1ccc2c(c1)[C@@H]1C[C@H]3[C@@H](C(=O)N1CC2)[C@H](C)ON3C | · | · | -9% | · | · | ·
NC(=O)c1ccccc1NS(=O)(=O)c1cccs1 | -2 | -1% | -4% | 0% | 3% | 12
COc1ccc(C2CC(c3ccccc3)=NN2c2ccc(/C=N/NC(=O)c3ccncc3)cc2)cc1 (centres undefined) | 14* | -2% | -10% | -2% | 1% | 28*
COC(=O)c1ccc2nc(C)cc(Nc3ccc(N(C)C)cc3)c2c1 | -3 | 3% | -6% | 6% | 26% | -13
COc1ccc(C(c2c(O)ccc3ccccc23)N2CCOCC2)c(OC)c1 (centres undefined) | 34 | 5% | 0% | -15% | -107% | 65*
C/C(=N\NC(=S)NCc1ccccc1)c1ccc(C(C)(C)C)cc1 | 12* | -5% | -18% | ? | 8% | -7
CCOc1cc(CNC(=O)c2cc(-c3ccc(Cl)s3)nc3ccccc23)ccc1OC | · | · | 0% | · | · | ·
O=C(Nc1cccc(C(F)(F)F)c1)C1Cc2c(-c3ccco3)ccnc2O1 (centres undefined) | · | · | 5% | · | · | ·
Cc1ccsc1C=C1C(=O)c2ccccc2C1=O | 1 | 14µM* | -8% | -17% | -87% | 0
COc1ccc(N2CCN(CC(=O)Nc3ccc(C)cc3Br)CC2)cc1 | · | · | -5% | · | · | ·
CO[C@@H]1[C@@H](OC2OC(C)C(OC3CC(C)(O)C(O)C(C)O3)C(N(C)C)C2O)[C@@H](CC=O)C[C@@H](C)[C@@H](OC2CCC(N(C)C)C(C)O2)/C=C/C=C/C[C@@H](C)OC(=O)C[C@H]1OC(C)=O (some centres undefined) | · | · | 1% | · | · | ·
COc1ccc(CCNC(=O)C2CCN(C(=O)c3ccccc3)CC2)cc1 | 2 | -2% | -20% | -2% | 4% | 4
COc1cc(C)ccc1OCc1cc(C(=O)N(Cc2c(C)nn(C)c2C)C2CC2)no1 | 52* | 3% | 0% | 3% | -8% | 76*
SMILES | Cycloheximide cs | LmPK inh | Tb PYK inh | SARS PLP yeast | NS1 function inh | Shiga toxin inh
COc1ccc(-c2csc(N)n2)cc1F | 39* | -9% | -1% | -4% | · | 64*
COC(=O)c1ccc(NC(=O)C(=O)c2c[nH]c3ccccc23)cc1 | 0 | 5% | 8% | -6% | -17% | 2
COc1ccccc1CNC(=O)C(CCSC)NS(=O)(=O)c1ccc2c(c1)oc(=O)n2C (centres undefined) | 52* | 2% | 2% | -4% | -8% | 42
COc1ccc(NC(=O)c2c(N)cnn2C)cc1 | 18* | -3% | -4% | -1% | -3% | 25
CCCCN(CC)CCNS(=O)(=O)c1cccc2cccnc12 | · | · | · | · | -1% | ·
CCOc1ccc2nc(SCc3ccc(F)cc3)sc2c1 | 37* | -7% | -3% | -19% | -19% | 36*
O=C(CSc1nc2ncccc2[nH]1)c1ccc2c(c1)OCO2 | 39* | -3% | 0% | 0% | 1% | 43*
Cc1ccc(/C=N/NC(=O)c2ccc(Br)o2)s1 | 43* | -15% | -2% | -28% | -12% | 82*
CCN1CCN(Cc2ccc(NC(=O)c3ccc(C)c(/C=C/c4cnc(Nc5cc(N6CCNCC6)nc(C)n5)cn4)c3)cc2C(F)(F)F)CC1 | -7 | 1% | -1% | -3% | -20% | -8
CN(C(=O)c1cccc(NC(=O)Cc2ccc(NC(=O)C3CCCN(C(=O)C4CCCCC4)C3)cc2)c1)C1CC1 (centres undefined) | · | · | -5% | · | · | ·
COc1cccc2oc3cc(C#CC4(O)CCCCC4)ccc3c(=O)c12 | 35* | 0% | -8% | -19% | -66% | 58*
CC(Sc1ccccc1)C(=O)NCC1COc2ccccc2O1 (centres undefined) | · | · | -3% | 3% | · | ·
O=C(CCc1nc2ccccc2s1)OCC(=O)c1ccc[nH]1 | -3 | -8% | -1% | 0% | 0% | 6
Cc1ccc(N=C2CCCCCN2C)c(C#N)c1 | 2 | 0% | 5% | -8% | 11% | 7
COc1ccc(C2CC(c3ccc(F)cc3)=NN2c2ccccc2)cc1OC (centres undefined) | 26* | -4% | -4% | -7% | 13% | 90*
CSc1ccc(N2C(=O)NC3(CCCCC3)C2=O)cc1 | 18* | 1% | -1% | 1% | -6% | 26
COc1ccc(CCC(=O)N2CCCC(Nc3ccc(OC)cc3)C2)cc1 (centres undefined) | -3 | -5% | -7% | -2% | -8% | -4
CC(C)(C)c1ccc(SCCc2cccnc2)cc1 | 44* | -1% | -1% | -1% | -6% | 110*
CCCCN1C(=O)CN(C2CCCCCC2)C(=O)C1c1ccc(OCC)c(OC)c1 (centres undefined) | · | · | -5% | · | · | ·
CCC(=O)NC(=S)Nc1ccc(NC(=O)c2ccc(Br)o2)cc1 | 16 | 2% | -4% | 4% | -6% | 112*
Cc1cccnc1NC(=O)CCNC(=O)c1ccc(Cl)cc1 | -3 | -2% | -1% | 21% | 1% | -17
O=C(O)c1ccc(/C=N/NC(=O)c2cc3ccccc3cc2O)cc1 | · | · | 4% | 9% | · | ·
COc1cc2ccc(C(C)=NOC(C)=O)cc2cc1OC | · | · | 4% | · | · | ·
Cc1cc(C(=O)COC(=O)c2ccc3c(c2)OCO3)c(C)n1Cc1cccs1 | 54* | -2% | 3% | -8% | 0% | 128*
NCCNC(=O)c1c(NC(=O)c2ccccc2)sc2c1CCCC2 | 24* | -2% | -10% | 1% | 20% | 46
CC(C)NCC(O)c1ccc2ccccc2c1 (centres undefined) | · | · | -6% | · | · | ·
COc1ccc(NC(=O)c2cc3c(=O)n(C)c4ccccc4c3s2)cc1OC | -4 | -1% | 1% | 2% | · | -17
